Numbering of substitutions follows the chain as printed.
Assays:
Test in all cases: PBM; 200 nM protein, PBS
Conditions in all cases: dsDNA, one strand shown
VENTX [1] = target: T1, VENTX (Homo sapiens, UniProt O95231 78-163, R121Q)
T1 sequence: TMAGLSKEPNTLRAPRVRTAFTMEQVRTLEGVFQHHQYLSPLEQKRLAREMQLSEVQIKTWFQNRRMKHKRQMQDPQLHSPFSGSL

HOXC9 [2] = target: HOXC9 (Homo sapiens, UniProt P31274 178-260, K195R)
VENTX [3] = target: T2, VENTX (Homo sapiens, UniProt O95231 78-163)
T2 sequence: T1 sequence with Q44R

VENTX [4] = target: T3, VENTX (Homo sapiens, UniProt O95231 78-163, Y115F)
T3 sequence: T1 sequence with Y38F, Q44R

HOXC9 [5] = target: HOXC9 (Homo sapiens, UniProt P31274 178-260)
HOXC9 (Homo sapiens, UniProt P31274 178-260), sequence (P31274 178-260): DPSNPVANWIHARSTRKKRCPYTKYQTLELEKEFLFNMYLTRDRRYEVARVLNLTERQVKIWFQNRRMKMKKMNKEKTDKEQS

HOXC9 [6] = target: HOXC9 (Homo sapiens, UniProt P31274 178-260, R193K)
HOXC9 (Homo sapiens, UniProt P31274 178-260, R193K), sequence (P31274 178-260 R193K): as the sequence (P31274 178-260) above, with R16K counted along it

VAX1 [7] = target: VAX1 (Homo sapiens, UniProt Q5SQQ9 86-172)
VAX1 (Homo sapiens, UniProt Q5SQQ9 86-172), sequence (Q5SQQ9 86-172): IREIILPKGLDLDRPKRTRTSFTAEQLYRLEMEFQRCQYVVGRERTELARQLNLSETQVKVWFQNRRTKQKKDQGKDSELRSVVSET

HOXC9 [8] = target: HOXC9 (Homo sapiens, UniProt P31274 178-260, R222W)
HOXC9 (Homo sapiens, UniProt P31274 178-260, R222W), sequence (P31274 178-260 R222W): as the sequence (P31274 178-260) above, with R45W counted along it

VAX1 [9] = target: VAX1 (Homo sapiens, UniProt Q5SQQ9 86-172, T142I)
VAX1 (Homo sapiens, UniProt Q5SQQ9 86-172, T142I), sequence (Q5SQQ9 86-172 T142I): as the sequence (Q5SQQ9 86-172) above, with T57I counted along it

VAX1 [10] = target: VAX1 (Homo sapiens, UniProt Q5SQQ9 86-172, K157R)
VAX1 (Homo sapiens, UniProt Q5SQQ9 86-172, K157R), sequence (Q5SQQ9 86-172 K157R): as the sequence (Q5SQQ9 86-172) above, with K72R counted along it

HOXB9 [11] = target: HOXB9 (Homo sapiens, UniProt P17482 171-250, T197M)
HOXB9 (Homo sapiens, UniProt P17482 171-250, T197M), sequence (P17482 171-250 T197M): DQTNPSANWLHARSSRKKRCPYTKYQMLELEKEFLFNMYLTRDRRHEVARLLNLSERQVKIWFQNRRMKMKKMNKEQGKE

HOXB9 [12] = target: HOXB9 (Homo sapiens, UniProt P17482 171-250)
HOXB9 (Homo sapiens, UniProt P17482 171-250), sequence (P17482 171-250): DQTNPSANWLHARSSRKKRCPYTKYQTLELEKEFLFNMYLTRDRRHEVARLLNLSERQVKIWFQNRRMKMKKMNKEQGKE

ALX3 [13] = target: ALX3 (Homo sapiens, UniProt O95076 139-225, N203Q)
ALX3 (Homo sapiens, UniProt O95076 139-225, N203Q), sequence (O95076 139-225 N203Q): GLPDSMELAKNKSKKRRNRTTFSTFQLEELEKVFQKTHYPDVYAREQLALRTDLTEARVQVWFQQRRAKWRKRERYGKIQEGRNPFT

ALX3 [14] = target: ALX3 (Homo sapiens, UniProt O95076 139-225)
ALX3 (Homo sapiens, UniProt O95076 139-225), sequence (O95076 139-225): as the sequence (O95076 139-225 N203Q) above, with Q65N counted along it

ALX3 [15] = target: ALX3 (Homo sapiens, UniProt O95076 139-225, L168Q)
ALX3 (Homo sapiens, UniProt O95076 139-225, L168Q), sequence (O95076 139-225 L168Q): as the sequence (O95076 139-225 N203Q) above, with L30Q, Q65N counted along it

HOXB9 [16] = target: HOXB9 (Homo sapiens, UniProt P17482 171-250, R186Q)
HOXB9 (Homo sapiens, UniProt P17482 171-250, R186Q), sequence (P17482 171-250 R186Q): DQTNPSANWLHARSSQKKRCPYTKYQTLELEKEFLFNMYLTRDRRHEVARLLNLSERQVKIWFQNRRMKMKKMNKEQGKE

ALX3 [17] = target: ALX3 (Homo sapiens, UniProt O95076 139-225, L168V)
ALX3 (Homo sapiens, UniProt O95076 139-225, L168V), sequence (O95076 139-225 L168V): as the sequence (O95076 139-225 N203Q) above, with L30V, Q65N counted along it

ALX3 [18] = target: ALX3 (Homo sapiens, UniProt O95076 139-225, N203S)
ALX3 (Homo sapiens, UniProt O95076 139-225, N203S), sequence (O95076 139-225 N203S): as the sequence (O95076 139-225 N203Q) above, with Q65S counted along it

SIX6 [19] = target: T4, SIX6 (Homo sapiens, UniProt O95475 114-200, L167I)
T4 sequence: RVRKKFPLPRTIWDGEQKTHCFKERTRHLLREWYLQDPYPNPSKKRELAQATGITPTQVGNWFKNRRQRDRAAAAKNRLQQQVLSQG

SIX6 [20] = target: T5, SIX6 (Homo sapiens, UniProt O95475 114-200, L143V)
T5 sequence: T4 sequence with L30V, I54L

SIX6 [21] = target: T6, SIX6 (Homo sapiens, UniProt O95475 114-200, H141N)
T6 sequence: T4 sequence with H28N, I54L

SIX6 [22] = target: T7, SIX6 (Homo sapiens, UniProt O95475 114-200, T165P)
T7 sequence: T4 sequence with T52P, I54L

SIX6 [23] = target: T8, SIX6 (Homo sapiens, UniProt O95475 114-200, L167M)
T8 sequence: T4 sequence with I54M

SIX6 [24] = target: T9, SIX6 (Homo sapiens, UniProt O95475 114-200, L143M)
T9 sequence: T4 sequence with L30M, I54L

SIX6 [25] = target: T10, SIX6 (Homo sapiens, UniProt O95475 114-200, L143I)
T10 sequence: T4 sequence with L30I, I54L

SIX6 [26] = target: T11, SIX6 (Homo sapiens, UniProt O95475 114-200, T165G)
T11 sequence: T4 sequence with T52G, I54L

SIX6 [27] = target: T12, SIX6 (Homo sapiens, UniProt O95475 114-200, T139Q)
T12 sequence: T4 sequence with T26Q, I54L

MSX2 [28] = target: MSX2 (Homo sapiens, UniProt P35548 130-214, R199I)
MSX2 (Homo sapiens, UniProt P35548 130-214, R199I), sequence (P35548 130-214 R199I): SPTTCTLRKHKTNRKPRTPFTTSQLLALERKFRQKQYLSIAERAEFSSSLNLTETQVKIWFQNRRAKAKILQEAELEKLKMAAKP

SIX6 [29] = target: T13, SIX6 (Homo sapiens, UniProt O95475 114-200, T165A)
T13 sequence: T4 sequence with T52A, I54L

MSX2 [30] = target: MSX2 (Homo sapiens, UniProt P35548 130-214)
MSX2 (Homo sapiens, UniProt P35548 130-214), sequence (P35548 130-214): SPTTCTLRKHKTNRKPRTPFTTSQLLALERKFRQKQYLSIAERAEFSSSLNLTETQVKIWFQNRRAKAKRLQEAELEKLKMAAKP

SIX6 [31] = target: T14, SIX6 (Homo sapiens, UniProt O95475 114-200, L167V)
T14 sequence: T4 sequence with I54V

SIX6 [32] = target: T15, SIX6 (Homo sapiens, UniProt O95475 114-200)
T15 sequence: T4 sequence with I54L

SIX6 [33] = target: T16, SIX6 (Homo sapiens, UniProt O95475 114-200, T165I)
T16 sequence: T4 sequence with T52I, I54L

MSX2 [34] = target: MSX2 (Homo sapiens, UniProt P35548 130-214, F161Y)
MSX2 (Homo sapiens, UniProt P35548 130-214, F161Y), sequence (P35548 130-214 F161Y): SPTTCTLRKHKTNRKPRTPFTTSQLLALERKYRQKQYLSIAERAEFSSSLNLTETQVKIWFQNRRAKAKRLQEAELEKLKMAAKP

HOXC9 (Homo sapiens, UniProt P31274 178-260, K195R), sequence (P31274 178-260 K195R): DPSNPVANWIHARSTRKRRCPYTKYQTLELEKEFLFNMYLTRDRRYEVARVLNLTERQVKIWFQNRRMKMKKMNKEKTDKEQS

## CCGGGAGG
VENTX [1]
  binding signal: 8.1 upbm affinity estimate (log intensity, higher = more binding, comparable within an allelic series)
HOXC9 [2]
  binding signal: 9.54 upbm affinity estimate (log intensity, higher = more binding, comparable within an allelic series)
VENTX [3]
  binding signal: 7.94 upbm affinity estimate (log intensity, higher = more binding, comparable within an allelic series)
VENTX [4]
  binding signal: 8.13 upbm affinity estimate (log intensity, higher = more binding, comparable within an allelic series)
HOXC9 [5]
  binding signal: 9.63 upbm affinity estimate (log intensity, higher = more binding, comparable within an allelic series)
HOXC9 [6]
  binding signal: 9.49 upbm affinity estimate (log intensity, higher = more binding, comparable within an allelic series)
VAX1 [7]
  binding signal: 7.03 upbm affinity estimate (log intensity, higher = more binding, comparable within an allelic series)
HOXC9 [8]
  binding signal: 9.7 upbm affinity estimate (log intensity, higher = more binding, comparable within an allelic series)
VAX1 [9]
  binding signal: 7.12 upbm affinity estimate (log intensity, higher = more binding, comparable within an allelic series)
VAX1 [10]
  binding signal: 7.11 upbm affinity estimate (log intensity, higher = more binding, comparable within an allelic series)

## GACCCAGC
VENTX [1]
  binding signal: 8.18 upbm affinity estimate (log intensity, higher = more binding, comparable within an allelic series)
HOXB9 [11]
  binding signal: 8.5 upbm affinity estimate (log intensity, higher = more binding, comparable within an allelic series)
VENTX [3]
  binding signal: 8.16 upbm affinity estimate (log intensity, higher = more binding, comparable within an allelic series)
VENTX [4]
  binding signal: 8.12 upbm affinity estimate (log intensity, higher = more binding, comparable within an allelic series)
HOXB9 [12]
  binding signal: 8.47 upbm affinity estimate (log intensity, higher = more binding, comparable within an allelic series)
ALX3 [13]
  binding signal: 7.75 upbm affinity estimate (log intensity, higher = more binding, comparable within an allelic series)
ALX3 [14]
  binding signal: 7.56 upbm affinity estimate (log intensity, higher = more binding, comparable within an allelic series)
ALX3 [15]
  binding signal: 7.85 upbm affinity estimate (log intensity, higher = more binding, comparable within an allelic series)
HOXB9 [16]
  binding signal: 8.49 upbm affinity estimate (log intensity, higher = more binding, comparable within an allelic series)
ALX3 [17]
  binding signal: 7.79 upbm affinity estimate (log intensity, higher = more binding, comparable within an allelic series)
ALX3 [18]
  binding signal: 7.8 upbm affinity estimate (log intensity, higher = more binding, comparable within an allelic series)

## GCGCGCCC
VENTX [1]
  binding signal: 8.19 upbm affinity estimate (log intensity, higher = more binding, comparable within an allelic series)
HOXB9 [11]
  binding signal: 8.46 upbm affinity estimate (log intensity, higher = more binding, comparable within an allelic series)
SIX6 [19]
  binding signal: 8.73 upbm affinity estimate (log intensity, higher = more binding, comparable within an allelic series)
VENTX [3]
  binding signal: 8.26 upbm affinity estimate (log intensity, higher = more binding, comparable within an allelic series)
SIX6 [20]
  binding signal: 8.71 upbm affinity estimate (log intensity, higher = more binding, comparable within an allelic series)
SIX6 [21]
  binding signal: 8.79 upbm affinity estimate (log intensity, higher = more binding, comparable within an allelic series)
SIX6 [22]
  binding signal: 8.94 upbm affinity estimate (log intensity, higher = more binding, comparable within an allelic series)
VENTX [4]
  binding signal: 8.22 upbm affinity estimate (log intensity, higher = more binding, comparable within an allelic series)
SIX6 [23]
  binding signal: 8.76 upbm affinity estimate (log intensity, higher = more binding, comparable within an allelic series)
SIX6 [24]
  binding signal: 8.75 upbm affinity estimate (log intensity, higher = more binding, comparable within an allelic series)
SIX6 [25]
  binding signal: 8.78 upbm affinity estimate (log intensity, higher = more binding, comparable within an allelic series)
SIX6 [26]
  binding signal: 8.82 upbm affinity estimate (log intensity, higher = more binding, comparable within an allelic series)
HOXB9 [12]
  binding signal: 8.66 upbm affinity estimate (log intensity, higher = more binding, comparable within an allelic series)
SIX6 [27]
  binding signal: 8.77 upbm affinity estimate (log intensity, higher = more binding, comparable within an allelic series)
MSX2 [28]
  binding signal: 9.61 upbm affinity estimate (log intensity, higher = more binding, comparable within an allelic series)
SIX6 [29]
  binding signal: 8.75 upbm affinity estimate (log intensity, higher = more binding, comparable within an allelic series)
MSX2 [30]
  binding signal: 9.64 upbm affinity estimate (log intensity, higher = more binding, comparable within an allelic series)
SIX6 [31]
  binding signal: 8.91 upbm affinity estimate (log intensity, higher = more binding, comparable within an allelic series)
SIX6 [32]
  binding signal: 8.8 upbm affinity estimate (log intensity, higher = more binding, comparable within an allelic series)
SIX6 [33]
  binding signal: 8.71 upbm affinity estimate (log intensity, higher = more binding, comparable within an allelic series)
HOXB9 [16]
  binding signal: 8.61 upbm affinity estimate (log intensity, higher = more binding, comparable within an allelic series)
MSX2 [34]
  binding signal: 9.62 upbm affinity estimate (log intensity, higher = more binding, comparable within an allelic series)

## GGCACCAC
VENTX [1]
  binding signal: 8.11 upbm affinity estimate (log intensity, higher = more binding, comparable within an allelic series)
HOXC9 [2]
  binding signal: 9.65 upbm affinity estimate (log intensity, higher = more binding, comparable within an allelic series)
VENTX [3]
  binding signal: 8.1 upbm affinity estimate (log intensity, higher = more binding, comparable within an allelic series)
VENTX [4]
  binding signal: 8.09 upbm affinity estimate (log intensity, higher = more binding, comparable within an allelic series)
HOXC9 [5]
  binding signal: 9.66 upbm affinity estimate (log intensity, higher = more binding, comparable within an allelic series)
HOXC9 [6]
  binding signal: 9.65 upbm affinity estimate (log intensity, higher = more binding, comparable within an allelic series)
HOXC9 [8]
  binding signal: 9.76 upbm affinity estimate (log intensity, higher = more binding, comparable within an allelic series)

Source: PMC11006913
